# Values joined by “and” are separate entries in the source; they are usually repeats but may differ in a detail not shown here. Equal values may be shown once.
# Test system: Fibrinogen (Alexa647-labelled)
# Test: Alexa647-fibrinogen binding to printed small molecules – biochemical, small-molecule microarray, 635/667 nm fluorescence, artefact control for SMM control-protein annotation, profiling panel (AID 1131);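 further: z-score merges 667 nm fluorescence with per-spot signal-to-noise over triplicate slides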
# Conditions: fibrinogen-A647 binding fluorescence, higher = more signal
row,SMILES,composite z-score
1,C=CCN(Cc1ccccc1)C(=O)C1N(CCOCCO)C(=O)C2C(C(=O)O)C3C=CC21O3 (centres undefined),-1.23 and -1.34
2,C[N+](C)(C)CCCCCCNC(=O)[C@H]1C[C@H]2C(=O)N[C@@H](CCCC[N+](C)(C)C)C(=O)N2[C@H]1c1cccc(OCCO)c1,0.638 and -0.338
3,CCCCCN1CC=CC23O[C@@H]4C=CCCOC(=O)C4[C@H]2C(=O)N(C(C)CO)[C@@H]3C1=O (some centres undefined),-0.458 and 0.0661
4,O=C1[C@H]2[C@H]3[C@H](O)[C@H](O)CC(=NOCc4ccccc4)[C@H]3CC[C@H]2C(=O)N1Cc1ccccc1,-0.908
5,CO[C@H]1COC(=O)CC=C[C@H](C)[C@H](OC)COC(=O)[C@@H](C)COC(=O)CC=C[C@@H]1C,-0.77 and -1.28
6,CN1C(=O)C2CC=C([C@H]3Oc4ccccc4S(=O)(=O)N4CCC[C@@H]34)CC2C1=O (some centres undefined),0.0887 and -1.25
7,C[C@@H](ON=C1[C@H]2CCn3c(=O)n(-c4ccccc4)c(=O)n3[C@H]2[C@H](O)[C@@H]2O[C@H]12)c1cn([C@H](CO)Cc2ccccc2)nn1,0.343
8,CCOC(=O)C[C@H]1[C@H](OC(=O)c2ccccc2-c2ccccc2)[C@@H](NC(=O)Cc2ccc(OC)cc2)c2cc(OCCCO)ccc2N1C(=O)c1ccc2ccccc2n1,0.524 and 0.464
9,CCOC(=O)[C@H](CC(C)C)NC(=O)CCC1CC(OC(=O)NCc2cccc3ccccc23)CC2(CCCC(COC(=O)NCc3ccccc3)O2)O1 (some centres undefined),-1.97
10,Cc1ccc(S(=O)(=O)N[C@@H]2COC(=O)CC=C[C@@H](C)[C@@H]3C=C[C@H](O)[C@@H](COC(=O)CC=C[C@H]2C)O3)cc1,-0.656 and 0.267
11,CO[C@@H]1COC(=O)[C@H](Cc2ccccc2)NC(=O)CC=C[C@@H](C)[C@H](OC)COC(=O)[C@@H](C)NC(=O)CC=C[C@H]1C,-0.116 and -0.231

# Biological target: Follistatin (Homo sapiens) (UniProt P19883)
# Sequence (P19883 whole entry, looked up): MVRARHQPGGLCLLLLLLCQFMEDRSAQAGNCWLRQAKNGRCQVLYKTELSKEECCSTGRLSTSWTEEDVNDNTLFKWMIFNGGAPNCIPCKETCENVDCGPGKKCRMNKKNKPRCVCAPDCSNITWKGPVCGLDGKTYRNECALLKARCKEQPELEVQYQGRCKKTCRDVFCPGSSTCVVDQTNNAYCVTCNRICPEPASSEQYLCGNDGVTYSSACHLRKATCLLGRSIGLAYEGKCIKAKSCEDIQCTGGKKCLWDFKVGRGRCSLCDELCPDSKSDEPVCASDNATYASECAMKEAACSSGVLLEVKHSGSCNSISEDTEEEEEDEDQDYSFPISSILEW
# Test: FST protein binding to printed compounds – biochemical, small-molecule microarray, 635/667 nm fluorescence, primary screen (AID 1132)
# Conditions: 635 nm fluorescence, higher = more signal
row,SMILES,composite z-score
1,CC(C)=NOC[C@@H](O)COCc1ccco1,0.112
2,COC(=O)C1=C(C)N(Cc2ccccc2)C2=C(C(C)=O)C[C@@](O)(C(=O)OC)C(=O)N2[C@@H]1c1ccccc1,0.247 and 0.12
3,COC(=O)[C@@]1(Cc2ccc(OC)cc2)[C@H]2c3cc(C(=O)N(C)C)n(Cc4ccc(O)c(OC)c4)c3C[C@H]2CN1C(=O)c1ccccc1,0.231 and 0.715
4,C=CC[C@H](O)c1ccc(OCCO)cc1,0.519 and 0.726
5,CC(C)=NO[C@@H](C)c1cc(-c2c(C)cc(C)cc2C)no1,0.0215
6,C[N+](C)(C)CCCCNC(=O)[C@H]1C[C@H]2C(=O)N[C@@H](CCCC[N+](C)(C)C)C(=O)N2[C@H]1c1ccc(O)cc1,1.57 and 1.45
7,C[C@@]1([C@@H](NC(=O)Cc2ccccc2)c2ccc(-c3ccccc3)cc2)C[C@H]1C1CCCCC1,0.153 and -0.222 and -0.138
8,CCN1C(=O)[C@H]2[C@H]3[C@H](O)[C@H](O)CC(=NOC)[C@@H]3CC[C@H]2C1=O,0.0723
9,O=C1NC(=O)C2C1C=CC(C(O)c1ccc([N+](=O)[O-])cc1)N2Nc1ccc(Cl)cc1Cl (centres undefined),0.816 and 0.774
10,C=C[C@H](C)[C@@H](O)c1ccc(OCCO)cc1,0.42 and 0.345
11,CC(C)CON=C1C[C@@H](O)[C@@H](O)[C@@H]2[C@@H]3C(=O)N(c4cccc(Oc5ccccc5)c4)C(=O)[C@@H]3CC[C@H]12,0.39
12,CO[C@H]1COC(=O)CC=C[C@@H](C)COC(=O)[C@H](CCSC)NC(=O)CC=C[C@@H]1C,1.5 and 1.58
13,C=C[C@@H](OC)[C@H](O)c1ccc(OCCO)cc1,-0.286 and -0.426
14,CCOC(=O)c1ccc(NC(=O)O[C@H]2[C@H](OC(=O)Nc3ccccc3)[C@@H](OC(=O)Nc3ccccc3)[C@@H](OC)O[C@@H]2CO)cc1,1.2 and 1.4
15,C=CCN(C(=O)C(c1cccs1)N(CCOCCO)C(=O)/C=C\C(=O)O)c1ccc(OC)cc1 (centres undefined),-0.745 and -1.07
16,C#CCN1C(/C=C/c2ccccc2)C(=O)OC[C@H]1c1ccccc1 (some centres undefined),1.28 and 0.768
17,CO[C@@H]1COC(=O)CC=C[C@H](C)COC(=O)[C@H](C)NC(=O)CC=C[C@H]1C,1.11
18,Cc1cc2c(nc1C)CCCN2CC(O)CN1CCCc2nc(-c3ccc(Br)cc3)ccc21 (centres undefined),1.27 and 1.29
19,C=CCN(CCCCC)C(=O)C(c1cccs1)N(CCOCCO)C(=O)/C=C\C(=O)O (centres undefined),-2.22 and -1.47
20,COc1ccc(-c2ccc3c(n2)CCCN3CC(O)CN2CCCc3nc(-c4ccc(Br)cc4)ccc32)cc1 (centres undefined),0.922 and 0.796
21,C=C[C@H](OC)[C@@H](O)c1ccc(OCCO)cc1,-1.51 and -0.835
22,C=CCN(C(=O)C1N(CCCCCCO)C(=O)C2C(C(=O)O)C3C=CC21O3)c1ccc(OC)cc1 (centres undefined),-1.83 and -1.96
23,O=C1C[C@]2(c3ccc([N+](=O)[O-])cc3)C(=O)N(Cc3ccccc3)c3cc(CO)ccc3[C@H]2N1C1CCCCC1,0.585 and 1.41
